# Compound activity (PubChem BioAssay)
# Giardia FBPA inh-1 = qHTS Assay for Inhibitors of Fructose-1,6-bisphosphate Aldolase from Giardia Lamblia; purified Giardia FBPA; Potency, µM (highest dose often 59.6 µM), for the others: at the top dose activity, negative = inhibition, most hits filed as inhibitors; 290,000 compounds, 0.71% hits; note: nearly all actives have a fitted effect of over 55% in size
# Target sequence (A8B2U2 whole entry, looked up): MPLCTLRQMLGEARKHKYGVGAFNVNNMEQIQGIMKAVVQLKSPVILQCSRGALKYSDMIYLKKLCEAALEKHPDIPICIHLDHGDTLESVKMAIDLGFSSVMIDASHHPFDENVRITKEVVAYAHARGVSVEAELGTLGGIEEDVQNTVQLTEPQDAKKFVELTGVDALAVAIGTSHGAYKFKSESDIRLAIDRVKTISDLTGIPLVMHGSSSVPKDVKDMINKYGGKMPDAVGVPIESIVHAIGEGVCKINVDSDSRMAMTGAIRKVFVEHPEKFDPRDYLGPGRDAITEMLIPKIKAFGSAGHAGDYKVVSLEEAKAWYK
#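 Giardia FBPA (40 nM reagent) was preincubated 10 min at RT with compound (up to 57.5 uM final), then substrate plus GAPDH/TPI/NAD/arsenate coupling system with diaphorase/resazurin was added; resorufin fluorescence (525/598 nm) was read after 20 min.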
# FMDV antiviral = High Throughput Screening for Foot and Mouth Disease Virus Antivirals; FMDV antiviral cell-based qHTS; Potency, µM (highest dose often 57.9 µM), inactives show at the top dose activity change, negative = inhibition, actives largely listed as inhibitors; 410,000 compounds, 1.2% hits; calls by dose curve; tested in HEK293T cells; note: read-out not given here; nearly all actives have a fitted effect of over 45% in size
# Vaccinia mCherry = qHTS for Stage-Specific Inhibitors of Vaccinia Orthopoxvirus: mCherry Reporter Primary qHTS; Potency, µM (series often up to 36.5 µM), inactives show top-dose activity change, negative = inhibition, usual class: inhibitors; 310,000 compounds, 0.63% hits; AID 720579, 2013; Vaccinia virus mCherry reporter infection, fluorescence; calls by dose curve; tested in A549 cells; note: nearly all actives have a fitted effect of over 35% in size
# Vaccinia Venus = qHTS for Stage-Specific Inhibitors of Vaccinia Orthopoxvirus: Venus Reporter Primary qHTS; Potency, µM (titrated, usually from 36.5 µM), for inactives: at the highest dose activity change, negative = inhibition, actives largely listed as inhibitors; AID 720580, 2013; Vaccinia virus Venus reporter expression, fluorescence; 330,000 compounds, 0.46% hits; calls by dose curve; tested in A549 cells; note: nearly all actives have a fitted effect of over 30% in size
# Giardia growth = qHTS Assay for Inhibitors of Fructose-1,6-bisphosphate Aldolase from Giardia Lamblia: Giardia lamblia growth inhibition; shares compounds with Giardia FBPA inh-1; 1,500 compounds, 5% hits; Giardia lamblia trophozoite growth inhibition; Potency, µM (series often up to 57.5 µM), for inactives: at the highest dose activity change, negative = inhibition, hits mostly inhibitors; AID 2785, 2010;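 note: trophozoites exposed to compound for 48 h at 37 °C; nearly all actives have a fitted effect of over 70% in size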
# Mammalian tox = qHTS Assay for Inhibitors of Fructose-1,6-bisphosphate Aldolase from Giardia Lamblia: Mammalian cellular toxicity | shares compounds with Giardia FBPA inh-1 | mammalian cell viability counter-screen, qHTS | Potency, µM (doses to about 57.5 µM), for the others: top-dose viability change, negative = toxicity, hits mostly inhibitors | 1,500 compounds, 4% hits;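 note: Chinese hamster ovary cells used as mammalian cytotoxicity surrogate; viability measured as cellular ATP by luminescence; compound exposure lasted 48 h before reading; nearly all actives have a fitted effect of over 60% in size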
# Giardia FBPA inh-2 = qHTS Assay for Inhibitors of Fructose-1,6-bisphosphate Aldolase from Giardia Lamblia: Primary screen confirmation; shares compounds with Giardia FBPA inh-1; purified Giardia aldolase enzyme activity, qHTS; Potency, µM (doses to about 57.5 µM), inactives show at the top dose activity change, negative = inhibition, actives largely listed as inhibitors; 1,500 compounds, 5% hits; AID 2787, 2010; note: nearly all actives have a fitted effect of over 45% in size
# Rabbit FBPA inh = qHTS Assay for Inhibitors of Fructose-1,6-bisphosphate Aldolase from Giardia Lamblia: Rabbit FBPA Selectivity; shares compounds with Giardia FBPA inh-1; Rabbit muscle FBPA enzyme inhibition, selectivity counter-screen; Potency, µM (series often up to 57.5 µM), for inactives: at the top dose activity, negative = inhibition, usual class: inhibitors; 1,500 compounds, 4% hits; AID 2794, 2010; note: nearly all actives have a fitted effect of over 60% in size
# Target sequence (P00883 whole entry, looked up): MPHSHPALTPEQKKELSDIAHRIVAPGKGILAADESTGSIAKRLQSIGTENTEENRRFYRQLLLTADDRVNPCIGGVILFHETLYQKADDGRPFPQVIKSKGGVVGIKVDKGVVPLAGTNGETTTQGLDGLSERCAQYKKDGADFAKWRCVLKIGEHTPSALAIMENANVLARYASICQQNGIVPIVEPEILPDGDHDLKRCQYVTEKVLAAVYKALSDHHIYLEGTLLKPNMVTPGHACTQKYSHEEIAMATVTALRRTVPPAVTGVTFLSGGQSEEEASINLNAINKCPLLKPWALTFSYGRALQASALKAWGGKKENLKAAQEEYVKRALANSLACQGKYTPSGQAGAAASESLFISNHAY
# GAPDH counter = qHTS Assay for Inhibitors of Fructose-1,6-bisphosphate Aldolase from Giardia Lamblia: Coupling assay counterscreen confirmation | Potency, µM (top dose mostly 57.5 µM), for inactives: top-dose activity change, negative = inhibition, actives largely listed as inhibitors | AID 2795, 2010 | 1,500 compounds, 6% hits | GAPDH coupling enzyme counterscreen, biochemical, qHTS | shares compounds with Giardia FBPA inh-1; note: nearly all actives have a fitted effect of over 55% in size
# The depositor's hits bear a star; i = inactive; ? = inconclusive; nt = no result given; [ ] = remark or other dose. Compounds with a hit are over-represented: about 2.2% of the library has one in this group of screens. Unless noted, calls come from the whole dose curve; as a rule, active = well fitted curve in the direction sought with a large enough effect; inconclusive = small, poorly fitted or top-dose-only effect, or another doubt; inactive = no such curve, though single readings can be large; an effect the other way counts as inactive or inconclusive. % is set by controls: 0 for no effect and ±100 for the full control effect; potency is the fitted concentration of half-maximal effect.
SMILES,Giardia FBPA inh-1,FMDV antiviral,Vaccinia mCherry,Vaccinia Venus,Giardia growth,Mammalian tox,Giardia FBPA inh-2,Rabbit FBPA inh,GAPDH counter
COc1cc(/C=C2\SC(c3ccccc3)=NC2=O)cc(Cl)c1O,5.6µM*,?,59%,26%,54%,5%,-26%,-26%,2%
O=S1(=O)CCO[C@H]2CCCC[C@@H]2N1Cc1ccccc1,nt,nt,i,-7%,nt,nt,nt,nt,nt
CCCCN1CCc2[nH]c(=S)[nH]c(=O)c2C1,16µM*,-18%,i,-9%,?,-3%,5%,-3%,2%
CC(C)[C@H](NC(=O)CNC(=O)OC(C)(C)C)C(=O)N[C@H](C=O)C(C)C,nt,-3%,-6%[60.7 µM],-4%[60.7 µM],nt,nt,nt,nt,nt
C=CCc1ccc(OCCOc2cccc3ccc(C)nc23)c(OC)c1,11µM*,-10%,nt,nt,?,-19%,-22%,-13%,-9%
O=[N+]([O-])c1cccnc1N1CCN(Cc2ccc3c(c2)OCO3)CC1,?,-21%,-6%,-15%,nt,nt,nt,nt,nt
Nc1ncnc(Sc2ncccn2)c1[N+](=O)[O-],18µM*,32µM*,nt,nt,5%[10.4 µM],?,4%,-2%,18%
O=Cc1ccc(I)cc1,nt,nt,-3%,-15%,nt,nt,nt,nt,nt
Cc1cnc(C)c(-c2ccc(F)c3c2OC(CNC(=O)Cc2c(C)[nH]c4ccccc24)C3)n1 (configuration not stated),nt,-9%,-13%,-2%,nt,nt,nt,nt,nt
CN(C)CCCCOc1ccccc1F,20µM*,4%,i,-9%,?,9%,4%,11%,-7%
C/C(CS(=O)(=O)c1ccc(Cl)cc1)=N/NC(N)=S,16µM*,9%,-10%,-16%,2%[10.4 µM],-8%,3%,7%,4%
Cc1ccc(CN2CCC(N3CC(C)OC(C)C3)CC2)cc1 (configuration not stated),16µM*,-18%,nt,nt,?,5%,3%,5%,1%
CNC(=S)N/N=C/c1ccc(-c2ccc(C(=O)O)cc2)o1,18µM*,-23%,-17%,-13%,-10%[10.4 µM],-7%,-6%,-9%,-6%
COCCNC(=O)CNC(c1ccccc1)c1ccccc1,20µM*,nt,nt,nt,11%,-9%,1%,4%,7%
COCc1cc(=O)[nH]c(=S)[nH]1,4.5µM*,-19%,i,-1%,?,-4%,5%,1%,13%
NC(=S)NNc1cccc(Cl)c1,13µM*,-23%,i,-21%,48%,8%,-16%,-5%,-7%
CCc1c(O)nc(SC2CC(=O)N(c3ccc(F)c(Cl)c3)C2=O)[nH]c1=O (configuration not stated),3.2µM*,-3%,-1%,2%,11%[38.3 µM],-7%,?,15%,5%
COc1ccc(C2=Nn3c(nnc3-c3ccccc3OC)SC2)c(OC)c1,4%,nt,nt,nt,nt,nt,nt,nt,nt
CC(NC(=S)NNS(=O)(=O)c1cccc([N+](=O)[O-])c1)c1ccccc1 (configuration not stated),16µM*,-5%,-7%,-3%,12%,12%,3%,15%,26%
CCOC(=O)Cc1csc(NS(=O)(=O)c2ccc(NC(C)=O)cc2)n1,14µM*,-7%,nt,nt,0%,16%,8%,15%,17%
CCc1ccc2[nH]c(=O)c(C(c3nnnn3CC3CCCO3)N3CCCc4ccccc43)cc2c1 (configuration not stated),?,13%,nt,nt,nt,nt,nt,nt,nt
CCN(CCCNC(=O)c1cc2c(=O)n(C)c3ccccc3c2s1)Cc1ccccc1,nt,-8%,-3%[7.34 µM],-5%[7.34 µM],nt,nt,nt,nt,nt
Cn1[nH]c(-c2ccccc2)c(/C=N/O)c1=O,16µM*,13%,-8%,2%,5%[10.4 µM],28%,-12%,-4%,6%
COc1ccc(/C=C(\C)C(=O)NO)cc1,nt,nt,-3%,-13%,nt,nt,nt,nt,nt
COC(CN(C(=O)CCl)C(C(=O)NC1CCCCC1)c1ccc(Cl)cc1)OC (configuration not stated),1%,?,i,-13%,nt,nt,nt,nt,nt
SMILES,Giardia FBPA inh-1,FMDV antiviral,Vaccinia mCherry,Vaccinia Venus,Giardia growth,Mammalian tox,Giardia FBPA inh-2,Rabbit FBPA inh,GAPDH counter
CN(C)c1ccc(/C=C/c2sc3ccccc3[n+]2Cc2ccccc2)cc1,nt,nt,17%,-7%,nt,nt,nt,nt,nt
CCNC(=O)C1CCCN1C(=O)C(CCCN=C(N)N)NC(=O)C(CC(C)C)NC(=O)C(Cc1cn(Cc2ccccc2)cn1)NC(=O)C(Cc1ccc(O)cc1)NC(=O)C(CO)NC(=O)C(Cc1c[nH]c2ccccc12)NC(=O)C(Cc1cnc[nH]1)NC(=O)C1CCC(=O)N1 (configuration not stated),10µM*,-28%,i,-5%,16%[38.3 µM],2%,-4%,13%,0%
CCCCCCNC(=O)N[C@@H](Cc1ccc(O)cc1)C(=O)NCCC[C@H]1CN2C(=NC[C@H]2C)N1CC1CCC1,4%,72%,-11%,4%,nt,nt,nt,nt,nt
O=[N+]([O-])c1cc2c(cc1CN1CCN(CCOCCO)CC1)OCO2,10µM*,-5%,nt,nt,-3%[10.4 µM],9%,-18%,5%,2%
CCOC(=O)Cc1csc(NC(=O)CCCc2ccccc2)n1,35µM*,-7%,nt,nt,-23%,-2%,-17%,-7%,-12%
CN(C)CCCNc1ncnc2scc(-c3ccccc3)c12,?,-12%,-13%,-12%,nt,nt,nt,nt,nt
O=[N+]([O-])c1ccccc1/C=C/CN1CCN(Cc2ccc3c(c2)OCO3)CC1,11µM*,-2%,nt,nt,-8%[10.4 µM],7%,-7%,0%,9%
CC(C)(C)c1ccc(S(=O)(=O)N[C@H]2CC[C@@H](n3cc(C(=O)N4CCCC4)nn3)CC2)cc1,nt,-20%,-22%,-23%,nt,nt,nt,nt,nt
CCOc1ccc(N(Cc2ccccc2)C(=O)c2nc(SC)ncc2Cl)cc1,nt,?,-18%,-12%,nt,nt,nt,nt,nt
O=C(NCc1cc(C(F)(F)F)ccc1Cl)c1cccc2c1C(=O)c1ccc(N3CCCCC3)cc1S2(=O)=O,nt,-8%,-7%,2%,nt,nt,nt,nt,nt
CC1CCN(S(=O)(=O)c2ccc3c(c2)N(CC(=O)NCCc2ccc(Cl)cc2)C(=O)CO3)CC1,nt,-13%,-8%,-11%,nt,nt,nt,nt,nt
